Bioassay records (PubChem)
Pf apPOL inh = Pf-apPOL DNA polymerase inhibition | Recombinant Pf-apPOL, molecular beacon fluorescence, 1.5 h | inhibition, % at 10 µM | 0.25% of 210,000 active
mHTT-CaM PPI inh = inhibitors of human mutant huntingtin-calmodulin interaction; P42858; AlphaScreen His-mHTT/GST-CaM binding, luminescence; inhibition, % at 15 µM; 3.6% of 190,000 active; AID 1671202
Hits are given with their value; n = inactive; x = no result shown. The full list was thinned out, with hits kept by preference. Cut-off read from the data, not from the text of the source: active = inhibition above about 50%; inactive = the rest.

SMILES	Pf apPOL inh	mHTT-CaM PPI inh
COc1ccc2c(c1)C1(CCN(C(=O)c3ccc(C#N)cc3)C1)C(=O)N2 (centres undefined)	n	n
Brc1ccc(CN2CCN(Cc3ccc4c(c3)OCO4)CC2)cc1	n	n
CC1(C)Cc2cccc(OCC(=O)N3CC4CC(C3)c3cccc(=O)n3C4)c2O1 (centres undefined)	n	n
COc1ccc(NC(=O)CN2C(=O)CN=C(c3ccccc3)c3cc(Cl)ccc32)cc1OC	n	76
Cc1cccc(NC(=O)CN2C(=O)CN=C(c3ccccc3)c3cc(Cl)ccc32)c1C	n	54
CCCCOc1ccc(CN2CCN(c3ccccc3)CC2)cc1	n	n
COc1cc(CNCCc2cccc(Cl)c2)c([N+](=O)[O-])cc1OC	n	57
Cc1c(C(=O)O)nnn1Cc1ccc(F)cc1Cl	n	n
COc1ccccc1CCNCc1ccc2c(c1)OCO2	n	n
NN=C(N)c1nonc1N	x	n
O=c1oc2ccccc2c2c1C(c1ccc(O)cc1)c1c(c3ccccc3oc1=O)O2	69	96
COc1ccccc1CCNCc1cc(OC)c2c(c1)OCO2	n	89
Cc1ccc(C2c3c(c4ccccc4oc3=O)Oc3c2c(=O)oc2ccccc32)o1	n	n
COc1cc(OC)c(OC)cc1CNCCc1cccc(Cl)c1	n	n
COCC(C)NC1CCN(C)CC1 (centres undefined)	n	n
O=C1OC(c2cncc(Br)c2)=N/C1=C\c1ccccc1Cl	n	n
COCCN1CCC(N2CCCN(C(=O)Cc3cccc(Cl)c3)CC2)C1=O (centres undefined)	n	n
O=C1CNC(c2ccccc2Cl)c2cc(Br)ccc2N1 (centres undefined)	n	61
COc1cccc(CN2CCN(c3ccc(F)cc3)CC2)c1OC	58	n
Cc1cccc(NC(c2ccc(N(C)C)cc2)c2ccc3ccc(C)nc3c2O)n1 (centres undefined)	n	100
N/C(=N\[N+](=O)[O-])Nc1ccc(NC(=O)c2ccc([N+](=O)[O-])cc2)cc1	n	n
Cc1ccc2cccc(OC(=O)N(C)c3ccccc3)c2n1	n	n
CCC(=O)Nc1ccc(Cl)cc1C(=O)c1ccccc1	n	n
O=C(CN1CCOCC1)Nc1ccc(Cl)cc1C(=O)c1ccccc1	74	n
COc1cccc(CN2CCN(c3ccc(Cl)cc3)CC2)c1OC	n	n
SMILES	Pf apPOL inh	mHTT-CaM PPI inh
O=C(CN1C(=O)CN=C(c2ccccc2)c2cc(Cl)ccc21)Nc1ccccc1C(F)(F)F	n	n
Cc1nc(C(=O)Nc2ccc(OC(F)(F)F)cc2)c(C)n1C1CCN(C)CC1	n	n
NCC1(c2ccc3c(c2)OCCO3)CCOCC1	106	n
Cc1[nH]c2ccccc2c1CCN	n	100
O=C(Nc1ccc(Br)cc1Cl)C(Cl)(Cl)Cl	n	x
O=C(Cc1cccs1)N1CCCN(C2CCN(Cc3ccc(F)cc3)C2=O)CC1 (centres undefined)	n	60
O=[N+]([O-])c1ccc(C(Cl)Cl)o1	n	n
O=C(CN1C(=O)CN=C(c2ccccc2)c2ccccc21)Nc1cccc(Cl)c1	n	n
COc1ccc(C2(CN)CCOCC2)cc1OC	n	n
O=C(c1nccs1)C1CCCN1 (centres undefined)	x	98
CCn1cc(C(=O)NCc2ccc3c(c2)OCO3)c2cccnc21	n	n
CC(=O)c1ccc(N2CCN(C)CC2)c(F)c1	n	n
CCn1cc(C(=O)NCc2cccc(Br)c2)c2cccnc21	n	58
CCn1cc(C(=O)Nc2ccccc2C)c2cccnc21	n	n
CC(C)C(O)(C(=O)OCC1CC[N+]2([O-])CCCC12)C(C)O (centres undefined)	n	x
CC(=O)N1CC(=O)Nc2ccc(Br)cc2C1c1ccccc1Cl (centres undefined)	n	n
Cc1[nH]c2ccccc2c1CCCNC1CCCCC1	n	n
